The values that follow come from PubChem BioAssay.

Values joined by “and” are separate entries in the source; they are usually repeats but may differ in a detail not shown here. Equal entries are not always repeated. For part of these data: Potency and affinity values are given separately. Active and inactive are the calls of the source. Unless noted, no stated cut-off is given here; in the data, active means parasite load remaining mostly below about 12% (no sharp cut-off); inactive means mostly above about 10%.

Test [1] concerns the target 6-phosphogluconate dehydrogenase, decarboxylating (Homo sapiens) (UniProt P52209). Kind of test: inhibition of human phosphogluconate dehydrogenase – biochemical, recombinant enzyme, NADPH absorbance, primary screen (AID 1159550;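 active means at least 20% inhibition of 6-phosphogluconate dehydrogenase activity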). The note with it: recombinant 6PGD, NADPH absorbance 341 nm; at 10 µM; stronger effect = higher value.
Test [2] is described as follows: EMT-state selective cytotoxicity in co-culture – imaging, PC-3E GFP, TEM4-18 mCherry, primary screen (AID 1345086;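 active means compounds killing one labelled cell type while sparing the other, by normalised counts and ratio limits, not self-fluorescent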;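 on all read-outs here: cells exposed to compound for 72 h before imaging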;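 on red/green cell ratio (normalised): normalised mesenchymal count divided by normalised epithelial count so high means epithelial killing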). The note with it: PC-3E GFP / TEM4-18 mCherry co-culture, imaging cell counts, at 1 µM; for red/green cell ratio (normalised): actives lie on both sides, counts scaled to control wells, 1 = unselective.
In test [3] the target is NAD(+) hydrolase SARM1 (Homo sapiens) (UniProt Q6SZW1). The test can be described thus: blocking NAD cleavage by SARM1 SAM-TIR – cell lysate, NAD-Glo luminescence (AID 1508614;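 active means compound whose remaining NAD level is above about 45 nM, limit read from the data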). The note with it: SAM-TIR HEK293T lysate NADase, at 1 µM, stronger effect = higher value.
Test [4] is described as follows: compounds altering viability of human ES cells (AID 493140; call rule not given here;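 further: cells exposed to compounds for four days before counting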). As to conditions: human embryonic stem cell survival screen; stronger effect = higher value.
A short description of test [5]: P. berghei load reduction in hepatocytes – cell-based, HepG2, luciferase luminescence, HepG2 viability, primary screen (AID 624349).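 Further: 100% = mean of DMSO negative control wells on the same plate.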 The note with it: P. berghei liver stage in HepG2, luciferase luminescence, concentration not given here; parasite load remaining: stronger effect = lower value; viability: measured here: HepG2 viability without parasites.
Test [6] in a line: viability loss with induced miR-34 in A549 – imaging, A549 dox-inducible miR-34, nuclei and caspase counts, primary screen (AID 1347080;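 active means compounds whose cell count with miR-34 switched on is under 0.7 times the count with it off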). The note with it: A549 miR-34 inducible, Hoechst nuclei count, 48 h.
Test [7] deals with Mitogen-activated protein kinase 7 (Homo sapiens) (UniProt Q13164). Kind of test: Gal4-ERK5 driven luciferase induction – cell-based, HTS, primary screen (AID 1508626;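 active means luciferase signal above three times the same-plate solvent-only control wells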;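 further: luciferase driven by Gal4-ERK5 fusion binding five Gal4 sites before minimal TATA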). The note with it: HeLa Gal4-ERK5 transactivation, 18 h, at 5 µM, stronger effect = higher value.
The nature of test [8]: blockers of polyQ-driven CASP3 activation – cell-based (AID 1583). The note with it: polyglutamine-induced caspase-3 activation, cell assay; stronger effect = higher value;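 tested at 10 µM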.
A short description of test [9]: yeast 75Q aggregation reduction – 75Q-TubU reporter (AID 1593). The note with it: Yeast 75Q polyglutamine aggregation reporter.
A short description of test [10]: restoration of touch response, mutant HTT neurons – whole organism, C. elegans mechanosensory neurons, N-terminal huntingtin (AID 1599). The note with it: C. elegans polyQ-huntingtin mechanosensory neurons, stronger effect = higher value.
Test [11] can be described thus: blockers of cytochrome c efflux from mitochondria – biochemical, purified mitochondria (AID 1603).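 Further: mouse liver mitochondria challenged with calcium chloride; signal normalized to the plate average as 100%.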 As to conditions: stronger effect = lower value.
A short description of test [12]: polyglutamine aggregate formation blockers (AID 1604). The note with it: polyglutamine-induced protein aggregation inhibition assay; stronger effect = higher value; tested at 2.5 µM.
Test [13] can be described thus: glutamate transport activators, MN-1 cells, MN-1 cell line (AID 1612).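 Further: tested at 1 µM final; 0% = mean of DMSO vehicle wells on each plate; positive means more glutamate uptake than control and negative means less.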 As to conditions: MN-1 motor neuron cells, stronger effect = higher value.
Test [14] in a line: GFP-Q80 aggregate reduction, neuronal-like cells, cell-based, NGF-treated PC12, GFPQ80 (AID 1614).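 Further: lower means fewer inclusions and 0 means no inclusions at all.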 As to conditions: PC12 NGF-treated GFP-polyQ80 inclusion reduction.
A short description of test [15]: 75Q-TubH aggregate inhibition, S. cerevisiae, yeast (AID 1616). As to conditions: S. cerevisiae 75Q-TubH polyglutamine aggregation suppression; stronger effect = higher value.
Setting [16] is: measured here: epithelial PC-3E GFP cell survival.
[17] abbreviates: measured here: mesenchymal TEM4-18 mCherry cell survival.
[18] abbreviates: stronger effect = lower value, cell number ratio, induced over uninduced.
Setting [19] is: measured here: relative caspase fold change +Dox/-Dox.
Setting [20] is: measured here: total cells with miR-34 induction, stronger effect = lower value.
[21] abbreviates: measured here: total cells without miR-34 induction.

NAD(+) hydrolase SARM1 (Homo sapiens), sequence (Q6SZW1 whole entry, looked up): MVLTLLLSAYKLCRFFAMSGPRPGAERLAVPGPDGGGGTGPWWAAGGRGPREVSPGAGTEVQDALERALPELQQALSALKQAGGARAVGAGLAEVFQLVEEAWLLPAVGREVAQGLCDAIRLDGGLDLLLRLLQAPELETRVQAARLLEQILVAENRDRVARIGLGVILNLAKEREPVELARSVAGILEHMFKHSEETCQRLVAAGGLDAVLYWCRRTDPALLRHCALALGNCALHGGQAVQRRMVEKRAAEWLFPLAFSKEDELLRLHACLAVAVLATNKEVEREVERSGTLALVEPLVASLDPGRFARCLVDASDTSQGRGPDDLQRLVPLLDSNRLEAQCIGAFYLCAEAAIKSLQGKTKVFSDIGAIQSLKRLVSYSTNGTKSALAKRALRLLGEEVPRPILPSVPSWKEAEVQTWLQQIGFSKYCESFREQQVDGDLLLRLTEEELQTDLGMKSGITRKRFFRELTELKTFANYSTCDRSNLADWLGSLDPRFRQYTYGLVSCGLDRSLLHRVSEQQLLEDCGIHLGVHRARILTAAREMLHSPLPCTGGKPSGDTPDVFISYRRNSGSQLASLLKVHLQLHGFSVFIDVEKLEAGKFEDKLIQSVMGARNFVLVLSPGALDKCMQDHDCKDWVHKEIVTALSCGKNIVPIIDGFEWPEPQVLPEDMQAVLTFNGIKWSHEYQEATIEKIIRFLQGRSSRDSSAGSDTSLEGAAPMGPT
Mitogen-activated protein kinase 7 (Homo sapiens), sequence (Q13164 whole entry, looked up, the tested form may be a part): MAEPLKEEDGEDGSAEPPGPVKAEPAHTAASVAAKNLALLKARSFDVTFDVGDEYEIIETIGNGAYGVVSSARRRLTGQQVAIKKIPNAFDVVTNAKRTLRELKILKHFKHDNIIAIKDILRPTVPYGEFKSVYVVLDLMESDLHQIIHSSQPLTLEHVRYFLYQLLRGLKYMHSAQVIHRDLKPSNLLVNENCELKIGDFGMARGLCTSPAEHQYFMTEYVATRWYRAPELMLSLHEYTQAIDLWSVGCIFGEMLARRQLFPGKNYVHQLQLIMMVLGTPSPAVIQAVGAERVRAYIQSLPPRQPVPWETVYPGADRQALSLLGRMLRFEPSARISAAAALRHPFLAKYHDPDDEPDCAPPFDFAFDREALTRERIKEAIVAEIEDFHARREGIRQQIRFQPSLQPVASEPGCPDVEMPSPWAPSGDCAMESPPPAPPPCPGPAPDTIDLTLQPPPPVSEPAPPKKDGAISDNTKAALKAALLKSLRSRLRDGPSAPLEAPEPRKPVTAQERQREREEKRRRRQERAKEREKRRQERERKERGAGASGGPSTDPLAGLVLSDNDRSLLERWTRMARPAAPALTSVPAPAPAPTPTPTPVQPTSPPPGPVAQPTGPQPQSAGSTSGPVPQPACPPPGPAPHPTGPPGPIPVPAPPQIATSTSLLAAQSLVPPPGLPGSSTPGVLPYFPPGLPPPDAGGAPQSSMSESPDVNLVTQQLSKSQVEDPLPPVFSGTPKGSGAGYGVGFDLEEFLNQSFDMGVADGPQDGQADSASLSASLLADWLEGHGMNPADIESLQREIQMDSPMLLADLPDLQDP
6-phosphogluconate dehydrogenase, decarboxylating (Homo sapiens), sequence (P52209 whole entry, looked up): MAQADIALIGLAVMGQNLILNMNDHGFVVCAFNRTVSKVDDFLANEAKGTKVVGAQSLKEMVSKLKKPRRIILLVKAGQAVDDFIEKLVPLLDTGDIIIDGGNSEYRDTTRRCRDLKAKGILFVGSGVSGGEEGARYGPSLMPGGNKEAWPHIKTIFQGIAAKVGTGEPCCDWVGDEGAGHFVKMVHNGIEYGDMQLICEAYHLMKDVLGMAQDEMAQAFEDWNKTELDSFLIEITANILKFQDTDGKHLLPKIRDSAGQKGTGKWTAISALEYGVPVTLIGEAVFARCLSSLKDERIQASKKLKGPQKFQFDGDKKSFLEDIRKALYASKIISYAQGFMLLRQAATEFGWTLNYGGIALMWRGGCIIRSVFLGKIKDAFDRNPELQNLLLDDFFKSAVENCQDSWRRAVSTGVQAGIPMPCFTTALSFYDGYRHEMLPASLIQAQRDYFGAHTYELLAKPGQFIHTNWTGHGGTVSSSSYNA

On to `NC[C@@H]1CC[C@@H](N)[C@@H](O[C@H]2[C@H](O)[C@@H](O[C@H]3O[C@H](CO)[C@@H](O)[C@H](N)[C@H]3O)[C@H](N)C[C@@H]2N)O1`, for which the inhibition in test [1] was -2.83% (inactive). Also, in test [2], the red/green cell ratio (normalised) is 1.19 (inactive). Moreover, the normalised cell number in test [2] (setting [16]) turned out to be 0.9; in [2] (setting [17]), 1.07. For the same compound, the remaining NAD in [3] was 10 nM (inactive).

On to `COc1cc2cc3c4cc(OC)c(OC)cc4cc[n+]3c(C)c2cc1OC`, for which the survival in [4] is 0.333 (inactive). Moreover, the parasite load remaining in [5] was 91.2% (inactive) and 45.3% (inactive) and 68.5% (inactive). The viability in test [5] was 98.6% and 66.5% and 73.3%. The inhibition in [1] is 13.7% (inactive). The red/green cell ratio (normalised) in test [2] is 0.8 (inactive). Besides, the normalised cell number in test [2] (setting [16]) worked out at 1; in test [2] (setting [17]) it was 0.8. The fold change in test [6] (setting [18]) is 0.879 (inactive); in test [6] (setting [19]), 1.23. Further, the cell count in test [6] (setting [20]) amounted to 8980; in [6] (setting [21]), 10200. In test [7], the luciferase signal is 72 AU (inactive).

Take `CO[C@H]1/C=C/O[C@@]2(C)Oc3c(C)c(O)c4c(O)c(c5c(nc6cc(C)ccn65)c4c3C2=O)NC(=O)/C(C)=C\C=C\[C@H](C)[C@H](O)[C@@H](C)C(O)[C@@H](C)[C@H](OC(C)=O)[C@@H]1C` (some centres undefined): the parasite load remaining in test [5] is 51.2% (inactive). Moreover, the viability in test [5] amounted to 113%. The inhibition in [1] is -0.37% (inactive). The red/green cell ratio (normalised) in test [2] was 1.15 (inactive). In addition, the normalised cell number in test [2] (setting [16]) is 1.21; in test [2] (setting [17]), 1.39. For the same compound, the fold change is 0.902 (inactive) in test [6] (setting [18]) and 2.53 in test [6] (setting [19]). Further, the cell count was 11500 in test [6] (setting [20]) and 12700 in [6] (setting [21]).

In the case of `CC(=C(CCOP(=O)(O)O)SC(=O)c1ccccc1)N(C=O)Cc1cnc(C)nc1N`, the values for the inhibition in [8] and in [1] were 9.82% and -10.8% (inactive), respectively. Moreover, the score in test [9] came out at 1.37. This compound showed a rescue above control in test [10] of 3.18. Besides, in test [11], the cytochrome c release ratio came to 0.86. Besides, the inhibition of aggregation in [12] is 39.4%. Also, the glutamate uptake change in test [13] was determined as 18.4%. Also, the inclusion score in test [14] was 2. Moreover, in test [15], the aggregation suppression score was 0.998. For the same compound, the red/green cell ratio (normalised) in test [2] is 0.95 (inactive). The normalised cell number in test [2] (setting [16]) came to 1.05; in test [2] (setting [17]), 1. Besides, the remaining NAD in test [3] is 10 nM (inactive).

Regarding `O=c1[nH]c(=O)n(C2C[C@H](O)[C@@H](CO)O2)cc1C(F)(F)F` (some centres undefined), the parasite load remaining in test [5] was 74% (inactive) and 246% (inactive) and 30.9% (inactive). Further, the viability in test [5] is 71.7% and 82.9% and 99%. Also, the inhibition in test [1] is 10.3% (inactive). In addition, the red/green cell ratio (normalised) in test [2] was 1.34 (inactive). Also, the normalised cell number in test [2] (setting [16]) was 0.93; in test [2] (setting [17]), 1.25. The fold change is 1.06 (inactive) and 0.925 (inactive) in [6] (setting [18]); 0.737 and 3.77 in test [6] (setting [19]). Moreover, the cell count is 2260 and 12300 in [6] (setting [20]); 2140 and 13300 in test [6] (setting [21]).

In the case of `N[C@H](Cc1ccccc1)C(=O)O`, the inhibition in test [8] was 15.8%; in test [1], 6.57% (inactive). This compound yielded a score in test [9] of 1.59. The same compound had a rescue above control in [10] of -4.58. For the same compound, the cytochrome c release ratio in test [11] turned out to be 0.85. In addition, the inhibition of aggregation in test [12] was 56.8%. Also, the glutamate uptake change in test [13] is 4.25%. In [14], this compound yielded an inclusion score of 2. Moreover, the aggregation suppression score in [15] turned out to be 1.21. Moreover, in [5], the parasite load remaining is 140% (inactive). The viability in test [5] was determined as 87.2%. Further, the red/green cell ratio (normalised) in [2] is 1.1 (inactive). Also, the normalised cell number in [2] (setting [16]) was found to be 0.82; in test [2] (setting [17]), 0.9. Besides, the remaining NAD in test [3] was 98 nM (active). The luciferase signal in [7] is 56 AU (inactive).

With `COc1ccc2cc([C@H](C)CO)ccc2c1`, the parasite load remaining in test [5] is 184% (inactive) and 65% (inactive). Besides, the viability in test [5] is 85.1% and 144%. Besides, the inhibition in test [1] was 2.43% (inactive). Moreover, the red/green cell ratio (normalised) in test [2] was 1.04 (inactive). Further, the normalised cell number was found to be 1.15 in test [2] (setting [16]) and 1.2 in test [2] (setting [17]). Further, the fold change was 0.861 (inactive) in test [6] (setting [18]) and 3.55 in test [6] (setting [19]). Also, the cell count in test [6] (setting [20]) stood at 11000; in test [6] (setting [21]), 12800. Further, in test [3], the remaining NAD was 10 nM (inactive). For the same compound, the luciferase signal in test [7] is 32 AU (inactive).

Consider `NC(N)=O`, for which the results for the inhibition in test [8] and in test [1] were 5.74% and -2.6% (inactive), respectively. Moreover, in [9], the score was determined as 1.17. In addition, the rescue above control in test [10] is 4.79. Besides, the cytochrome c release ratio in test [11] was 1.04. The compound also yielded an inhibition of aggregation in test [12] of 43.7%. For the same compound, in test [13], the glutamate uptake change is -1.11%. Moreover, the inclusion score in [14] was found to be 2. In addition, the aggregation suppression score in test [15] turned out to be 1.21. The parasite load remaining in test [5] was 107% (inactive) and 54.8% (inactive). Also, in [5], the viability was 72.7% and 99.5%. For the same compound, in test [2], the red/green cell ratio (normalised) was 0.95 (inactive). The normalised cell number in test [2] (setting [16]) was found to be 1.22; in test [2] (setting [17]), 1.16. Besides, the fold change in test [6] (setting [18]) is 0.93 (inactive); in test [6] (setting [19]), 2.44. The cell count is 12300 in test [6] (setting [20]) and 13300 in test [6] (setting [21]). For the same compound, in test [3], the remaining NAD was 10 nM (inactive). Also, in test [7], the luciferase signal is 52 AU (inactive).

As for `CCOC(=O)CCC(=O)O[C@H]1[C@H](O[C@@H]2[C@@H](C)[C@H](O[C@H]3C[C@@](C)(OC)[C@@H](O)[C@H](C)O3)[C@@H](C)C(=O)O[C@H](CC)[C@@](C)(O)[C@H](O)[C@@H](C)C(=O)[C@H](C)C[C@@]2(C)O)O[C@H](C)C[C@@H]1N(C)C`, the figures for the inhibition in test [8] and in test [1] were 26.4% and -8.96% (inactive), respectively. This compound also returned a score in test [9] of 1.27. In test [10], this compound gave a rescue above control of 16.6. For the same compound, the cytochrome c release ratio in test [11] came out at 1.72. Further, in test [12], the inhibition of aggregation was determined as 47.5%. Besides, in test [13], the glutamate uptake change is -6.79%. Moreover, the inclusion score in test [14] is 2. In test [15], this compound gave an aggregation suppression score of 1.2. Further, the parasite load remaining in test [5] is 61.8% (inactive). The viability in test [5] amounted to 170%. Besides, the red/green cell ratio (normalised) in test [2] was 1.11 (inactive). Also, the normalised cell number in [2] (setting [16]) came out at 1.38; in test [2] (setting [17]) it was 1.54. The fold change in test [6] (setting [18]) was 0.87 (inactive); in test [6] (setting [19]) it was 1.05. In addition, the cell count in [6] (setting [20]) turned out to be 11100; in test [6] (setting [21]), 12700. For the same compound, the remaining NAD in [3] is 10 nM (inactive). Further, in test [7], the luciferase signal was 208 AU (inactive).

In the case of `C[n+]1cccc(C(=O)[O-])c1`, in [5], the parasite load remaining was 79.8% (inactive). Also, in test [5], the viability was 103%. Further, in test [1], the inhibition was -5.32% (inactive). Also, the red/green cell ratio (normalised) in [2] was 0.83 (inactive). Besides, the normalised cell number in test [2] (setting [16]) was 0.9; in test [2] (setting [17]) it was 0.75. In addition, the fold change is 0.877 (inactive) in test [6] (setting [18]) and 1.44 in test [6] (setting [19]). Moreover, the cell count worked out at 9790 in test [6] (setting [20]) and 11200 in test [6] (setting [21]). Also, in test [7], the luciferase signal was 44 AU (inactive).

One may read the inhibition as the relative decrease from the control value, in per cent. For orientation: viability means a read-out of living cells in per cent, often relative to untreated cells.
